# Assay results reported in the supplement of paper PMC9135407.
# Several values for one entry are separate records, joined by “and”; a condition that tells them apart may be missing. Equal values may be shown once. Where a name gives a salt, the structure may show the parent alone. The whole screen tested about 5,800 compounds, of which about 620 (11%) showed activity. Shown is part of a subset that was picked to be rich in actives. Values without a mark were called inactive.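 Rule for the calls: active = score above a cut-off or among the top three wells of a plate; in these data no inactive exceeds 0.85.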
# Tested on: primary human hepatic stellate cells (donor 1)
# Experiment: scaled lipid accumulation score (0 = DMSO-like, 1 = nortriptyline-like); higher = stronger HSC inactivation (lipid re-accumulation), active = hit call of the paper
# Details: 48 h
# Experimental: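 Primary lipid accumulation screen in primary human hepatic stellate cell myofibroblasts (donor 1, passage 8) in 384-well plates. 100 nL of library compound was pin-transferred into 30 µL medium in duplicate, and cells were treated for 48 h. The 'Scaled' score combines distance from plate baseline, toxicity and reproducibility penalties, and is normalised to nortriptyline (positive) and DMSO (negative) controls on each plate. A hit is defined as scaled >0.85 or among the top 3 wells per plate.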
# [1] = library stock concentration: 10 mM
# [2] = library stock concentration: 8.6 mM
# [3] = library stock concentration: 1 mM
# [4] = library stock concentration: 3.33 mM
structure (smiles),measurement,setting,value
Cc1c2ccncc2c(C)c2c1[nH]c1ccccc12 [Ellipticine],scaled lipid accumulation score,,0.623
same,scaled lipid accumulation score,[1],≤ -0.07
CCC(N)C(O)c1ccc(O)c(O)c1 (configuration not stated) [Ethylnorepinephrine hydrochloride],scaled lipid accumulation score,[2],≤ 0
same,scaled lipid accumulation score,[1],≤ -0.027
NCC(O)c1cc(O)c(O)cc1F (configuration not stated) [6-Fluoronorepinephrine hydrochloride],scaled lipid accumulation score,[1],≤ 0
CCCCC/C=C\C/C=C\C/C=C\C/C=C\CCCC(=O)Nc1ccc(O)cc1C,scaled lipid accumulation score,[3],0.064
CCCCCCCC/C=C\CCCCCCCC(=O)N[C@H](C)CO,scaled lipid accumulation score,[3],0.021
COc1cc(C(O)CN)ccc1O (configuration not stated),scaled lipid accumulation score,[1],≤ -0.055
C=C(C)[C@@H]1CCC(C)=C[C@H]1c1c(O)cc(O)cc1CCCCC,scaled lipid accumulation score,[3],≤ 0
CCCCC/C=C\C/C=C\C/C=C\C/C=C\CCCC(=O)N[C@@H](C)C(=O)O [N-Arachidonoyl-L-Alanine],scaled lipid accumulation score,[3],0.035
CCn1cnc2c(Nc3cccc(Cl)c3)nc(N[C@@H]3CCCC[C@@H]3N)nc21,scaled lipid accumulation score,library stock concentration: 80 uM,≤ -0.016
same,scaled lipid accumulation score,library stock concentration: 400 uM,≤ -0.016
same,scaled lipid accumulation score,library stock concentration: 2 mM,0.503
same,scaled lipid accumulation score,[1],0.364 and 0.356
CN1CCC[C@@H]1Cc1c[nH]c2ccc(Nc3ncccc3[N+](=O)[O-])cc12,scaled lipid accumulation score,[1],≤ 0
CC[C@]1(O)CC[C@H]2[C@@H]3CCC4=CCCC[C@@H]4[C@H]3CC[C@@]21C [Ethylestrenol],scaled lipid accumulation score,[1],≤ 0
CCN1C[C@]2(C)CC[C@H](O)[C@]34C1[C@@H](C[C@H]23)[C@@]1(O)C[C@H](OC)[C@H]2C[C@@H]4[C@@H]1[C@H]2O [Karakoline],scaled lipid accumulation score,,≤ 0
C=C(C)[C@H]1CN[C@H](C(=O)O)[C@H]1CC(=O)O [Kainic acid],scaled lipid accumulation score,[1],≤ -0.055 and 0.031 and ≤ -0.009
C=C(C)[C@H]1CN[C@H](C(=O)O)[C@H]1CC(=O)O [(-)-(.alpha.)-Kainic Acid (hydrate)],scaled lipid accumulation score,[3],≤ 0
COc1cc2c(cc1OC)C(C)NCC2 (configuration not stated),scaled lipid accumulation score,,0.537
CC[C@H]1CN2CCc3cc(OC)c(OC)cc3[C@@H]2C[C@@H]1C[C@H]1NCCc2cc(OC)c(OC)cc21.Cl.Cl [Emetine dihydrochloride],scaled lipid accumulation score,,0.98 (active)
CC[C@H]1CN2CCc3cc(OC)c(OC)cc3[C@@H]2C[C@@H]1C[C@H]1NCCc2cc(OC)c(OC)cc21 [Emetine dihydrochloride hydrate],scaled lipid accumulation score,[1],0.835
COc1cc2c(cc1OC)C1CC(=O)C(CC(C)C)CN1CC2 (configuration not stated) [Tetrabenazine],scaled lipid accumulation score,[1],≤ 0 and ≤ -0.001
CC[C@H]1CN2CCc3cc(OC)c(OC)cc3C2C[C@@H]1CC1NCCc2cc(OC)c(OC)cc21.Cl.Cl (some centres not stated) [Emetine],scaled lipid accumulation score,library stock concentration: 3.6 mM,1.37 (active)
CC[C@H]1CN2CCc3cc(OC)c(OC)cc3[C@@H]2C[C@@H]1C[C@H]1NCCc2cc(OC)c(OC)cc21 [Emetine],scaled lipid accumulation score,[1],0.627
CC(=O)[C@H]1CC[C@H]2[C@@H]3CC[C@H]4C[C@](C)(O)CC[C@]4(C)[C@H]3CC[C@]12C [Ganaxolone],scaled lipid accumulation score,[1],0.134 and ≤ -0.001
CCCCCCC(=O)O[C@H]1CC[C@H]2[C@@H]3C[C@@H](O)C4=CC(=O)CC[C@]4(C)[C@H]3CC[C@]12C [6.beta.-Testosterone Enanthate],scaled lipid accumulation score,[3],0.05
c1ccc(/N=N/c2ccccc2)cc1 [Azobenzene],scaled lipid accumulation score,[1],≤ 0
CC1=C2[C@H]3OC(=O)[C@@H](C)[C@@H]3CC[C@@]2(C)C=CC1=O [alpha-Santonin],scaled lipid accumulation score,,≤ 0
C[C@H]1CC[C@]2(NC1)O[C@H]1C[C@H]3[C@@H]4CC[C@H]5C[C@@H](O)CC[C@]5(C)[C@H]4CC[C@]3(C)[C@H]1[C@@H]2C [Tomatidine],scaled lipid accumulation score,,0.117
C[C@]12CCC3C(CC[C@]4(O)C[C@@H](O)CC[C@]34C=O)[C@@]1(O)CCC2C1=CC(=O)OC1 (some centres not stated) [Strophanthidin],scaled lipid accumulation score,[1],1.12 (active)
C[C@H]1O[C@@H](O[C@H]2CC[C@]3(C=O)[C@H]4CC[C@]5(C)[C@@H](C6=CC(=O)OC6)CC[C@]5(O)[C@@H]4CC[C@]3(O)C2)C[C@H](O)[C@@H]1O [Helveticoside],scaled lipid accumulation score,,0.504
C[C@]12CC[C@H]3[C@@H](CC[C@]4(O)C[C@@H](O)CC[C@]34C=O)[C@@]1(O)CC[C@@H]2C1=CC(=O)OC1 [Strophanthidin],scaled lipid accumulation score,,0.887 (active)
CCN1C[C@]2(COC(=O)c3ccccc3N3C(=O)C[C@H](C)C3=O)CC[C@H](OC)[C@@]34[C@@H]5C[C@H]6[C@H](OC)[C@@H]5[C@](O)(C[C@@H]6OC)[C@](O)([C@@H](OC)[C@H]23)[C@@H]14 [Methyllycaconitine citrate],scaled lipid accumulation score,[1],≤ -0.006
CCC1(c2ccc(N)cc2)CCC(=O)NC1=O (racemic) [Dl-aminoglutethimide],scaled lipid accumulation score,[2],0.005
NC(CP(=O)(O)O)C(=O)O (configuration not stated),scaled lipid accumulation score,[1],0.082
CCCCCCCCCCCCCCCCOCC(COP(=O)([O-])OCC[N+](C)(C)C)OC(C)=O (stereo not drawn) [Enantio-PAF C16],scaled lipid accumulation score,[3],0.064
O=[N+]([O-])C=Cc1ccc2c(c1)OCO2,scaled lipid accumulation score,[4],1.44 (active)
same,scaled lipid accumulation score,[1],0.901 (active)
O=[N+]([O-])/C=C/c1ccc2c(c1)OCO2 [Syk Inhibitor III],scaled lipid accumulation score,[4],0.609
O=[N+]([O-])/C=C/c1ccc2c(c1)OCO2,scaled lipid accumulation score,[1],0.967 (active)
O=C(Oc1ccc([N+](=O)[O-])cc1)N1CCC(C(O)(c2ccc3c(c2)OCO3)c2ccc3c(c2)OCO3)CC1,scaled lipid accumulation score,[4],≤ 0
same,scaled lipid accumulation score,[1],≤ -0.001
C=CCc1ccc2c(c1)OCO2 [Safrole],scaled lipid accumulation score,[1],0.109
c1cc2c(cc1[C@H]1OC[C@H]3[C@@H]1CO[C@@H]3c1ccc3c(c1)OCO3)OCO2 [Sesamin],scaled lipid accumulation score,[4],≤ 0
same,scaled lipid accumulation score,[1],≤ 0
C=C1C/C(=C/C)C(=O)O[C@@H]2CCN3CC=C(COC(=O)[C@]1(C)O)[C@H]23 [Seneciphylline],scaled lipid accumulation score,,≤ 0
